Experimental findings from PubChem BioAssay (NCI) are described below.

About 83,000 compounds went through this panel and 20% of them were active in at least one assay; those are over-represented in the sample as a whole.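 A percent growth of 40 corresponds to 60% growth inhibition; 0 means no net growth; -100 means all cells died. Active threshold: below 10.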 Unmarked numbers belong to inactive results. Calls of active or inactive are those of the source.

Among the test systems are SK-MEL-2 melanoma; EKVX NSCLC; SN12C renal; UO-31 renal; ACHN renal; CAKI-1 renal; A498 renal; CCRF-CEM leukemia; MOLT-4 leukemia; TK-10 renal.
Assay in all cases: NCI-60 one-dose screen, 48 h (100 = growth as untreated, 0 = no growth, -100 = all killed)
Holding throughout (settings): 10 µM unless noted

As for `O=S(=O)(NCCNc1cc(-c2cn(-c3ccccc3)nc2-c2cccc(O)c2)ccn1)c1ccc(Br)cc1`, the growth was 20.7% with SK-MEL-2 melanoma; 34.9% with EKVX NSCLC; 34.4% with SN12C renal; 19.8% in the assay with UO-31 renal; 23.7% with ACHN renal; 43.2% with CAKI-1 renal. The growth was 53.7% in the assay with A498 renal, 9.77% (active) in the assay on CCRF-CEM leukemia and 8.59% (active) in the assay on MOLT-4 leukemia.

On to `Clc1ccc(Cn2cc(-c3nc4ccc(Br)nc4n3Cc3ccc(Cl)cc3)c3cccnc32)cc1`, for which the growth was 89.2% with SK-MEL-2 melanoma; 77.8% with EKVX NSCLC; 86.8% in the assay on SN12C renal; 51.7% in the assay on UO-31 renal; 75% with ACHN renal; 82% with CAKI-1 renal. Further, the growth is 76.4% with A498 renal, 78.6% in the assay with CCRF-CEM leukemia and 59.3% with MOLT-4 leukemia.

Consider `CC(=O)c1c(C)[nH]c(-c2nc3ccc(N4CCN(C)CC4)cc3[nH]2)c1-c1ccc(N(C)C)cc1`, for which the growth is 64.3% in the assay on SK-MEL-2 melanoma; 34.5% with EKVX NSCLC; 48.2% in the assay with SN12C renal; 7.2% (active) in the assay with UO-31 renal; 19.8% with ACHN renal; 10.3% in the assay on CAKI-1 renal. In addition, the growth with A498 renal is 6.38% (active); in the assay with CCRF-CEM leukemia it was 36.3%; in the assay on MOLT-4 leukemia, 45.5%.

Turning to `Cc1cc2nc3c4cc([N+](=O)[O-])cc([N+](=O)[O-])c4n(CCN(C)C)c3nc2cc1C`, the growth is 108% in the assay with SK-MEL-2 melanoma; 82.7% in the assay with EKVX NSCLC; 59.7% with SN12C renal; 40.4% in the assay on UO-31 renal; 35.5% with ACHN renal; 49.6% with CAKI-1 renal. Further, the growth with A498 renal was 97%; in the assay on CCRF-CEM leukemia it was 63.1%; with MOLT-4 leukemia, 31.3%.

As to `Cc1c(C)c2c(c(C)c1NC(=O)CCCCCCC(=O)O)CCC(C)(CCCC(C)CCCC(C)CCCC(C)C)O2` (stereo not drawn), the growth in the assay with SK-MEL-2 melanoma was 43.2%; in the assay with EKVX NSCLC, 86.3%; with SN12C renal, 77.5%; in the assay with UO-31 renal, 75.7%; with ACHN renal it was 101%; in the assay with CAKI-1 renal, 100%. The growth is 71.3% in the assay with CCRF-CEM leukemia and 76.7% in the assay on MOLT-4 leukemia.

In the case of `CCSc1ncnc2c1ncn2C1OC(CO)C(O)C1O` (stereo not drawn), the growth with SK-MEL-2 melanoma was 63.4%; with EKVX NSCLC, 51.8%; in the assay with SN12C renal it was 34.4%; with UO-31 renal, 24.5%; in the assay with TK-10 renal, 37.6%; in the assay on CAKI-1 renal, 32.2%. The growth in the assay on A498 renal is 60.9%; in the assay with MOLT-4 leukemia it was 21.4%.

`C=C1C(=O)O[C@H]2[C@H]1CC/C(COC(=O)NCc1cc3ccccc3[nH]1)=C\CC[C@@]1(C)O[C@@H]21`: the growth in the assay on SK-MEL-2 melanoma was 52.7%; in the assay with EKVX NSCLC it was 54.7%; in the assay with SN12C renal, -56.8% (active); in the assay on UO-31 renal, -100% (active); in the assay on TK-10 renal, -54.8% (active); in the assay on A498 renal, 92.5%. Also, the growth with MOLT-4 leukemia is 1.8% (active).

On to `O=C1c2cc3c(cc2-c2c1c1ccc(Cl)cc1c(=O)n2C[C@H](O)[C@@H](O)[C@H](O)CO)OCO3`, for which the growth is -67% (active) in the assay with SK-MEL-2 melanoma; 20.5% in the assay with EKVX NSCLC; -5.37% (active) in the assay on SN12C renal; -48.7% (active) in the assay on TK-10 renal; -58.7% (active) with ACHN renal; -8.82% (active) in the assay with CAKI-1 renal. In addition, the growth was -77% (active) in the assay with A498 renal, 8.41% (active) in the assay on CCRF-CEM leukemia and 2.33% (active) in the assay on MOLT-4 leukemia.

As to `CCCCCC1CCCCN1C(=O)OCC` (stereo not drawn), the growth was 94.9% with SK-MEL-2 melanoma; 124% with EKVX NSCLC; 102% in the assay on SN12C renal; 100% in the assay on TK-10 renal; 98.8% with ACHN renal; 99.4% with CAKI-1 renal. The growth with A498 renal is 91.4%; with CCRF-CEM leukemia, 96.6%; in the assay with MOLT-4 leukemia, 79.9%.

Consider `C=C(C)[C@@H]1CC[C@]2(c3nnc(-c4ccncc4)o3)CC[C@]3(C)[C@H](CC[C@@H]4[C@@]5(C)CCC(=O)NC(C)(C)[C@@H]5CC[C@]43C)[C@@H]12`, for which the growth with SK-MEL-2 melanoma is 111%; in the assay with EKVX NSCLC it was 95.1%; with SN12C renal, 91.8%; in the assay with TK-10 renal, 143%; in the assay on ACHN renal, 98.7%; in the assay on CAKI-1 renal, 51.1%. Moreover, the growth is 99.3% in the assay with A498 renal, 95% with CCRF-CEM leukemia and 85.6% in the assay on MOLT-4 leukemia.

`Cn1c(/C(C#N)=C/c2ccc3ccccc3c2)cc2ccccc21`: the growth was 71.7% with SK-MEL-2 melanoma; 37.4% in the assay on EKVX NSCLC; 33.5% in the assay on SN12C renal; 106% with TK-10 renal; 35.4% in the assay on ACHN renal; 28.5% in the assay with CAKI-1 renal. For the same molecule, the growth in the assay with A498 renal is 2.85% (active); with MOLT-4 leukemia, 19.9%.

With `O=C1Nc2ccccc2/C1=C/c1cn(CCCn2c3ccccc3c(=O)c3ccccc32)c2ccccc12`, the growth in the assay with SK-MEL-2 melanoma was 84.4%; in the assay on EKVX NSCLC, 60.3%; in the assay with SN12C renal, 92%; with UO-31 renal, 44.6%; in the assay on ACHN renal, 89%; with A498 renal it was 112%. In addition, the growth in the assay on CCRF-CEM leukemia was 98.4%; in the assay on MOLT-4 leukemia it was 77.7%.

For `Cc1cccc(C)c1NC(=O)CSC(=S)N1CCN(CCOCCO)CC1`, the growth in the assay on SK-MEL-2 melanoma is 95%; with EKVX NSCLC it was 95%; in the assay on SN12C renal it was 105%; in the assay on TK-10 renal, 85.8%; with ACHN renal, 106%; with A498 renal, 103%. The growth with CCRF-CEM leukemia is 107%; in the assay with MOLT-4 leukemia, 104%.

As to `Cn1c(=O)c2c(ncn2CCC(=O)Nc2ccc(F)cc2)n(C)c1=O`, the growth was 104% in the assay with SK-MEL-2 melanoma; 101% in the assay with EKVX NSCLC; 105% in the assay with SN12C renal; 95% in the assay on TK-10 renal; 110% in the assay on ACHN renal; 92.9% with CAKI-1 renal. In addition, the growth was 103% in the assay with A498 renal, 97.5% in the assay with CCRF-CEM leukemia and 101% with MOLT-4 leukemia.

Consider `CC(=O)O[C@H]1CC[C@@]2(C)C(=CC[C@@H]3[C@@H]2CC[C@]2(C)C(=O)N(O)C(=O)C[C@@H]32)C1`, for which the growth is 80.4% with SK-MEL-2 melanoma; 102% with EKVX NSCLC; 97.2% with SN12C renal; 101% in the assay with TK-10 renal; 89.3% in the assay with ACHN renal; 64.1% in the assay with CAKI-1 renal. For the same molecule, the growth in the assay with A498 renal is 92.7%; with CCRF-CEM leukemia it was 86%; in the assay on MOLT-4 leukemia, 79.5%.
